ATXN2 expr inh: reduces ATXN2 reporter expression in HEK-293 cells; HEK-293 ATXN2-luciferase reporter, luminescence, 24 h; AID 1745845; Potency, µM (doses to about 57 µM), inactives show at the top dose activity change, negative = inhibition, actives largely listed as inhibitors; hit rate 0.72% among 360,000; also: % is scaled to controls: 0 for no effect and ±100 for the full control effect; nearly all actives have a fitted effect of over 55% in size
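qHTS (up to 57 uM final) was run with 24 h compound exposure of reporter cells at 37 °C. Each well was multiplexed: SteadyGlo luminescence measured ATXN2-luciferase expression after a fluorogenic Gly-Phe-AFC viability readout (25 uM final).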
DT40 TDP1 CPT: growth inhibition of DT40 Tdp1-/-;hTDP1 cells with camptothecin (screen for TDP1 inhibitors); chicken DT40 Tdp1-/-;hTDP1 cells + 20 nM CPT, ATP luminescence, 48 h; hit rate 12% among 420,000; AID 686979; Potency, µM (series often up to 46.2 µM), inactives show at the highest dose activity change, negative = growth inhibition, most hits filed as inhibitors; also: % is scaled to controls: 0 for no effect and ±100 for the full control effect; nearly all actives have a fitted effect of over 55% in size
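Chicken DT40 Tdp1-/- cells stably complemented with human TDP1 were seeded at 400 cells/well in medium containing 20 nM camptothecin, exposed to pin-transferred compounds, and grown at 37 °C for at least 48 hr. Viability was read as ATP luminescence.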
HepG2 tox: counter-screen for TGF-b inhibitors: cytotoxicity in HepG2 cells; HepG2 CAGA-GFP viability, ATP luminescence, 18 h; Potency, µM (doses to about 46.1 µM), for the others: top-dose activity change, negative = cytotoxicity, actives largely listed as cytotoxic; hit rate 0.76% among 410,000; AID 588856
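CellTiter-Glo luminescence gave cytotoxicity after 18 hours at 37 degrees C. The cells were HepG2 CAGA-GFP in 1% FBS DMEM, stimulated with 500 pg/mL TGF-beta after compound addition. %Activity was normalised to no-cell wells (complete cell-killing) and DMSO (no toxicity), and curves were fitted and classified.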
TGFb inhibitor: inhibitors of TGF-b signaling | hit rate 1.2% among 410,000 | Potency, µM (highest dose often 46.1 µM), without a hit: at the top dose activity, negative = inhibition, actives largely listed as inhibitors | HepG2 CAGA-GFP TGF-b/SMAD3 reporter, GFP fluorescence, 18 h; TGF-beta stimulated, 500 pg/mL final; also: % is scaled to controls: 0 for no effect and ±100 for the full control effect; nearly all actives have a fitted effect of over 65% in size
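Read-out: total well GFP (ex488/em500-530) summed from mean per-cell fluorescence. Cells: HEPG2 CAGA-GFP, 1% FBS DMEM, 18 h at 37 degrees C with 500 pg/mL final TGF-beta. Unstimulated wells served as the full-inhibition control; stimulated DMSO wells = 0%.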
S2 tox: reduces viability in counter-screen for ATXN expression inhibitors. S2 cells (HEK-293 line with an ATXN2-luciferase reporter) viability, CellTiter-Fluor protease fluorescence, 24 h. Potency, µM (titrated, usually from 56.7 µM), hits mostly cytotoxic. hit rate 0.49% among 400,000. AID 651635; also: nearly all actives have a fitted effect of over 40% in size
TDP1 cell noCPT: qHTS for Inhibitors of human tyrosyl-DNA phosphodiesterase 1 (TDP1): qHTS in cells in absence of CPT; DT40 Tdp1-/- hTDP1 cells, no CPT, ATP luminescence, 48 h; Potency, µM (doses to about 46.2 µM), without a hit: top-dose activity change, negative = growth inhibition, usual class: inhibitors; hit rate 15% among 420,000; AID 686978, 2013; also: % is scaled to controls: 0 for no effect and ±100 for the full control effect; nearly all actives have a fitted effect of over 55% in size
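Chicken DT40 Tdp1-/- cells stably complemented with human TDP1 were seeded at 400 cells/well with DMSO in place of 20 nM camptothecin. After compound pinning, cells grew at least 48 hr at 37 °C; viability read by CellTiter-Glo luminescence.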
An asterisk follows results filed as active; [ ] = remark or other dose. Most compounds without a hit are left out; they make up all but 17% or so of the library. Calls follow the shape of the dose curve; as a rule, active = well fitted curve in the direction sought with a large enough effect; inconclusive = small, poorly fitted or top-dose-only effect, or another doubt; inactive = no such curve, though single readings can be large; an effect the other way counts as inactive or inconclusive. Potency is read from the fitted curve at half-maximal effect.

How did CCN(CC)CCN(C(=O)/C=C/c1cccs1)c1nc2ccc(Cl)cc2s1 do in these assays?
DT40 TDP1 CPT: inconclusive; HepG2 tox: -8%; TGFb inhibitor: -7%; S2 tox: inactive; TDP1 cell noCPT: inconclusive

How did O=[N+]([O-])c1ccc(S(=O)(=O)NCC(c2cccnc2)N2CCc3ccccc3C2)cc1 (stereo not given) do in these assays?
ATXN2 expr inh: 3%; DT40 TDP1 CPT: inconclusive; HepG2 tox: -15%; TGFb inhibitor: inconclusive; S2 tox: inactive; TDP1 cell noCPT: 21µM*

What do the screens show for `CCn1nc(C)c(C(=O)Nc2cc(Oc3ccc(Cl)cc3)cc([N+](=O)[O-])c2)c1C`?
ATXN2 expr inh: -21%; DT40 TDP1 CPT: inconclusive; HepG2 tox: -29%; TGFb inhibitor: inconclusive; S2 tox: inactive; TDP1 cell noCPT: inconclusive

What do the screens show for `c1nc(NCC2(N3CCOCC3)CCCCC2)c2ccsc2n1`?
ATXN2 expr inh: 8%; DT40 TDP1 CPT: 12µM*; HepG2 tox: -14%; TGFb inhibitor: -4%; S2 tox: inactive; TDP1 cell noCPT: 18µM*

How did COC(=O)[C@@H](NC(=O)C1CCCN(c2nc(C)c3ccc(C)cc3n2)C1)C(C)C (stereo not given in full) do in these assays?
DT40 TDP1 CPT: 14%[9.04 µM]; S2 tox: inactive; TDP1 cell noCPT: inconclusive

Results for COc1cc(-c2coc3c(C(=O)NCc4ccc(OC)c(OC)c4)cccc23)ccc1O ?
ATXN2 expr inh: inconclusive; DT40 TDP1 CPT: 5.8µM*; HepG2 tox: -59%; TGFb inhibitor: inconclusive; S2 tox: 16µM*; TDP1 cell noCPT: 4.6µM*

How did Cc1oc2ccc(O)c(CN3CCN(C)CC3)c2c1C(=O)Nc1ccccc1 do in these assays?
ATXN2 expr inh: -9%; DT40 TDP1 CPT: -29%; HepG2 tox: -16%; TGFb inhibitor: -10%; S2 tox: inactive; TDP1 cell noCPT: -9%

How did O=S(=O)(NCCc1ccccc1)c1cccs1 do in these assays?
ATXN2 expr inh: 46%; DT40 TDP1 CPT: -11%; HepG2 tox: -5%; TGFb inhibitor: 5%; S2 tox: inactive; TDP1 cell noCPT: -18%

How did Cc1cnc(C)c(-c2cccc3c2OC(CNC(=O)c2cc(C)on2)C3)n1 (stereo not given) do in these assays?
DT40 TDP1 CPT: -1%[9.04 µM]; S2 tox: inactive; TDP1 cell noCPT: -7%

What do the screens show for `CC[C@H](C)[C@H]1CNC(=O)C(=O)N1CC1CCN(CC2CCC(C)CC2)CC1` (stereo not given in full)?
ATXN2 expr inh: -13%; DT40 TDP1 CPT: inconclusive; HepG2 tox: -3%; TGFb inhibitor: 0%; S2 tox: inactive; TDP1 cell noCPT: -7%

Results for O=C(NCCN1CCN(Cc2ccc([N+](=O)[O-])cc2)CC1)C(=O)Nc1ccccc1 ?
ATXN2 expr inh: -13%; DT40 TDP1 CPT: -17%; HepG2 tox: 9%; TGFb inhibitor: 0%; S2 tox: inactive; TDP1 cell noCPT: -8%

Results for O=C(O)CCCC(=O)N1CCN(c2cccc(Cl)c2)CC1 ?
ATXN2 expr inh: 0%; DT40 TDP1 CPT: -3%; HepG2 tox: 14%; TGFb inhibitor: 28%; S2 tox: inactive; TDP1 cell noCPT: 3%

How did COc1cc(NC(=S)NCCc2c[nH]c3ccccc23)c(OC)cc1Cl do in these assays?
ATXN2 expr inh: -10%; DT40 TDP1 CPT: inconclusive; HepG2 tox: -49%; TGFb inhibitor: inconclusive; S2 tox: inactive; TDP1 cell noCPT: inconclusive

What do the screens show for `Cc1ccc(OC(=O)CCN2C(=O)c3ccccc3C2=O)cc1C`?
ATXN2 expr inh: 1%[11.3 µM]; DT40 TDP1 CPT: -3%; HepG2 tox: 16%; TGFb inhibitor: 3%; S2 tox: inactive; TDP1 cell noCPT: 0%

What do the screens show for `O=C(Nc1cccc(C(=O)N2CCN(c3cccc(Cl)c3)CC2)c1)c1nsc2ccccc12`?
ATXN2 expr inh: 13%; DT40 TDP1 CPT: 18µM*; HepG2 tox: -27%; TGFb inhibitor: 14%; S2 tox: inconclusive; TDP1 cell noCPT: 16µM*

What do the screens show for `O=S(=O)(c1ccc(Cl)cc1)N1CCc2ccccc21`?
ATXN2 expr inh: 5%; DT40 TDP1 CPT: inconclusive; HepG2 tox: -11%; TGFb inhibitor: -20%; S2 tox: inactive; TDP1 cell noCPT: 15µM*

What do the screens show for `CC(C)(C)c1ccc(S(=O)(=O)n2c(CN3CCOCC3)nc3ccccc32)cc1`?
ATXN2 expr inh: -19%; DT40 TDP1 CPT: 21µM*; HepG2 tox: -8%; TGFb inhibitor: -4%; S2 tox: inactive; TDP1 cell noCPT: inconclusive

How did O=C(Cc1cccs1)N=Nc1c(O)[nH]c2ccc(Br)cc12 do in these assays?
ATXN2 expr inh: -5%; DT40 TDP1 CPT: 26µM*; HepG2 tox: -5%; TGFb inhibitor: -17%; S2 tox: inactive; TDP1 cell noCPT: inconclusive

What do the screens show for `COc1ccc(C(=O)OCc2cc(=O)n3nc(C4CC4)sc3n2)cc1OC`?
ATXN2 expr inh: -8%; DT40 TDP1 CPT: -18%; HepG2 tox: -6%; TGFb inhibitor: 1%; S2 tox: inactive; TDP1 cell noCPT: -15%

What do the screens show for `COc1ccc2nc3ccccc3nc2c1N`?
ATXN2 expr inh: -18%; DT40 TDP1 CPT: inconclusive; HepG2 tox: -26%; TGFb inhibitor: inconclusive; S2 tox: inconclusive; TDP1 cell noCPT: 8.2µM*

How did CN1c2ccccc2C(O)=C(C(=S)Nc2ccc(F)c(Cl)c2)S1(=O)=O do in these assays?
ATXN2 expr inh: inconclusive; DT40 TDP1 CPT: inconclusive; HepG2 tox: -54%; TGFb inhibitor: inconclusive; S2 tox: inactive; TDP1 cell noCPT: 18µM*

How did CC(C)CC(=O)/C(=C\c1ccc(Cl)cc1Cl)n1cncn1 do in these assays?
DT40 TDP1 CPT: 2.9µM*; HepG2 tox: 7.9µM*; TGFb inhibitor: 7.1µM*; S2 tox: inconclusive; TDP1 cell noCPT: 1.8µM*

How did Cc1ccc(Cl)cc1-n1c(=O)c2sc3ccccc3c2n(CC(=O)NC2CCCCC2)c1=O do in these assays?
ATXN2 expr inh: -7%; DT40 TDP1 CPT: inconclusive; HepG2 tox: 7%; TGFb inhibitor: -18%; S2 tox: inconclusive; TDP1 cell noCPT: inconclusive

What do the screens show for `O=C(Cn1cc(C(=O)c2cccs2)c2ccccc21)Nc1ccc(Br)cc1`?
DT40 TDP1 CPT: inconclusive; HepG2 tox: -21%; TGFb inhibitor: inconclusive; TDP1 cell noCPT: 5.8µM*

What do the screens show for `CCOC(=O)c1ccc(CN(Cc2ccccc2C)S(=O)(=O)c2ccc(C(C)(C)C)cc2)cc1`?
DT40 TDP1 CPT: inconclusive; HepG2 tox: 1%; TGFb inhibitor: 1%; TDP1 cell noCPT: 18µM*

Compound activity from PubChem BioAssay.
